The values that follow come from the antibiotic and cytotoxicity screens of Wong et al. (2023).

Each structure is given as a SMILES string. The campaign covered roughly 39,000 compounds. About 3,300 (8.5%) were called active. Shown is part of a subset that was picked to be rich in actives.

This assay concerns HepG2. The assay can be described thus: cytotoxicity call (relative viability < 0.9). To be noted: 10 µM.
As for `C[C@H](CO)N1C[C@H](C)[C@@H](CN(C)C(=O)Cc2ccccc2)OCCCC[C@H](C)Oc2ccc(NC(=O)Cc3ccccc3)cc2C1=O`, the cytotoxicity call was “inactive”.

With `CC(C)NC(=O)N(C)C[C@H]1Oc2ccc(NC(=O)Cn3cnnn3)cc2C(=O)N([C@H](C)CO)C[C@H]1C`, the cytotoxicity call is “inactive”.

In the case of `CCC1(O)CC2CN(CCc3c([nH]c4ccccc34)C(C(=O)OC)(c3cc4c(cc3OC)N(C=O)C3C(O)(C(=O)OC)C(OC(C)=O)C5(CC)C=CCN6CCC43C65)C2)C1.O=S(=O)(O)O` (stereo not drawn), the cytotoxicity call was “active”.

Turning to `CC(C)NC(=O)N(C)C[C@@H]1OCCCC[C@@H](C)Oc2ccc(NC(=O)Nc3ccc(F)cc3)cc2C(=O)N([C@H](C)CO)C[C@H]1C`, the cytotoxicity call was “inactive”.

Take `Cc1noc(C)c1S(=O)(=O)Nc1cccc2c1O[C@@H](CN(C)S(=O)(=O)c1cn(C)cn1)[C@@H](C)CN([C@H](C)CO)C2=O`: the cytotoxicity call is “inactive”.

Turning to `C[C@@H]1CN([C@@H](C)CO)S(=O)(=O)c2ccc(-c3ccc(F)cc3)cc2O[C@H]1CN(C)C(=O)C1CCOCC1`, the cytotoxicity call is “inactive”.

Consider `N#CCC(=O)NCc1ccccn1`, for which the cytotoxicity call is “inactive”.

`CC(C)(C)[S@](=O)N1Cc2cc(C(=O)N3CCc4ccccc4C3)nc(-c3cccc(-c4cncnc4)c3)c2[C@@H]1CCO`: the cytotoxicity call was “inactive”.

Regarding `COc1ccc(NC(=O)Nc2ccc3c(c2)C(=O)N([C@H](C)CO)C[C@H](C)[C@H](CN(C)Cc2ccc(Oc4ccccc4)cc2)O3)cc1`, the cytotoxicity call is “inactive”.

With `COc1ccc(NC(=O)N(C)C[C@@H]2OCCCC[C@@H](C)Oc3ccc(NS(=O)(=O)c4ccc(F)cc4)cc3C(=O)N([C@H](C)CO)C[C@H]2C)cc1`, the cytotoxicity call is “inactive”.

As to `C[C@@H]1CCCCO[C@H](CN(C)C(=O)Nc2ccc(C(F)(F)F)cc2)[C@@H](C)CN([C@H](C)CO)C(=O)c2cc(NS(=O)(=O)c3ccc(F)cc3)ccc2O1`, the cytotoxicity call was “inactive”.

On to `C[C@H]1CN([C@@H](C)CO)C(=O)Cc2cc(NC(=O)Cc3cn(C)c4ccccc34)ccc2O[C@@H]1CN(C)Cc1ccc(Cl)c(Cl)c1`, for which the cytotoxicity call is “inactive”.

In the case of `CC(=O)OC1C(=O)C2(C)C(O)CC3OCC3(OC(C)=O)C2C(OC(=O)c2ccccc2)C2(O)CC(OC(=O)C(O)C(NC(=O)c3ccccc3)c3ccccc3)C(C)=C1C2(C)C` (stereo not drawn), the cytotoxicity call is “active”.

Turning to `Cc1ccc(S(=O)(=O)Nc2cccc3c2O[C@@H](CN(C)S(=O)(=O)c2ccc(F)cc2)[C@@H](C)CN([C@H](C)CO)C3=O)cc1`, the cytotoxicity call was “inactive”.

Turning to `C[C@H](CO)N1C[C@H](C)[C@H](CN(C)S(=O)(=O)c2ccc(Cl)cc2)OCCCC[C@H](C)Oc2ccc(NS(=O)(=O)c3ccc(Cl)cc3)cc2C1=O`, the cytotoxicity call was “active”.

Regarding `C[C@@H]1CCCCO[C@@H](CN(C)Cc2ccccc2)[C@@H](C)CN([C@@H](C)CO)C(=O)c2cc(NS(=O)(=O)c3ccc(Cl)cc3)ccc2O1`, the cytotoxicity call is “inactive”.

In the case of `CN1CCN(C(=O)C[C@H]2C=C[C@@H](NC(=O)Cc3ccccn3)[C@@H](CO)O2)CC1`, the cytotoxicity call is “inactive”.

With `CN(C)CC#Cc1ccc([C@@H]2[C@@H](CO)N3CCCCN(C(=O)CN(C)C)C[C@@H]23)cc1`, the cytotoxicity call was “inactive”.

`COc1ccc(NC(=O)Nc2ccc3c(c2)C(=O)N([C@H](C)CO)C[C@@H](C)[C@H](CN(C)S(=O)(=O)c2ccc(C)cc2)OCCCC[C@H](C)O3)cc1`: the cytotoxicity call is “active”.

Consider `CNC[C@H]1Oc2ccc(NS(=O)(=O)c3cn(C)cn3)cc2C(=O)N([C@@H](C)CO)C[C@H]1C`, for which the cytotoxicity call was “inactive”.

For the compound `C=C(NC(=O)C(=C)NC(=O)c1csc(C2=N[C@@H]3c4csc(n4)[C@@H]4NC(=O)c5csc(n5)[C@H](C(C)(O)[C@@H](C)O)NC(=O)[C@H]5CSC(=N5)/C(=C/C)NC(=O)[C@H]([C@@H](C)O)NC(=O)c5csc(n5)[C@]3(CC2)NC(=O)[C@@H](C)NC(=O)C(=C)NC(=O)[C@@H](C)NC(=O)[C@@H]([C@H](C)CC)N[C@H]2C=Cc3c([C@@H](C)O)cc(nc3[C@@H]2O)C(=O)O[C@H]4C)n1)C(N)=O` (stereo partly drawn), the cytotoxicity call is “inactive”.

Turning to `Nc1ncnc2[nH]cnc12`, the cytotoxicity call is “inactive”.

As for `COc1ccc(NC(=O)Nc2ccc3c(c2)C(=O)N([C@@H](C)CO)C[C@H](C)[C@H](CN(C)C(=O)Nc2ccc4c(c2)OCO4)OCCCC[C@H](C)O3)cc1`, the cytotoxicity call is “inactive”.

Take `O=C(C[C@H]1CC[C@H]2[C@@H](COC[C@@H](O)CN2S(=O)(=O)c2ccccc2)O1)NCCN1CCCC1`: the cytotoxicity call is “inactive”.

For `CC(C)NC(=O)Nc1ccc2c(c1)CC(=O)N([C@H](C)CO)C[C@@H](C)[C@@H](CN(C)S(=O)(=O)c1ccccc1)O2`, the cytotoxicity call is “inactive”.

Take `COc1ccc(S(=O)(=O)N(C)C[C@H]2OCCCC[C@@H](C)Oc3ccc(NC(=O)C4CCCCC4)cc3C(=O)N([C@H](C)CO)C[C@H]2C)cc1`: the cytotoxicity call was “inactive”.

Take `C[C@@H]1CCCCO[C@@H](CN(C)Cc2ccc(Cl)c(Cl)c2)[C@@H](C)CN([C@@H](C)CO)C(=O)c2cc(NC(=O)Nc3ccc4c(c3)OCO4)ccc2O1`: the cytotoxicity call is “active”.
